# Laboratory results as given in PubChem BioAssay (NCATS).
# Results filed as inconclusive are left out. A number with no mark means an inactive call. Activity calls are given as the source filed them. The call rests on the fitted dose curve; in most records, active means well fitted inhibition curve with a large enough effect; inconclusive means small, poorly fitted or top-dose-only effect; inactive means flat fitted curve, though single readings scatter.
# System: CP266
# Assay: qHTS profiling for inhibitors of Plasmodium falciparum proliferation (AID 504749); further: nearly all actives have a fitted effect of over 60% in size;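 on activity, negative = inhibition: 0% = DMSO vehicle and full inhibition = artemisinin control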
# Conditions: P. falciparum in erythrocytes, SYBR Green DNA, 72 h; series mostly up to 28.7 µM; activity, negative = inhibition: at the top concentration
# Summary of the method: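 SYBR Green fluorescence of parasite DNA, read after lysis and overnight dark incubation, measured growth over 72 h in erythrocyte culture at 0.3% parasitemia and 2.5% hematocrit. Data normalised to DMSO and 0.29 uM artemisinin, with plate-drift correction.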
# Potency means the concentration at half of the fitted maximal effect.
SMILES,"activity, negative = inhibition",Potency
CC/C=C\C/C=C\C/C=C\C/C=C\C/C=C\C/C=C\CCC(=O)O,6.93%,–
O=C(O)/C=C/c1ccccc1,7.13%,–
CC(=O)Oc1cccc(C(=O)O)c1OC(C)=O,-13.9%,–
CC(CNC(=O)c1cccnc1)NC(=O)c1cccnc1 (centres undefined),2.55%,–
CN=C1C=CC(=C(c2ccc(N(C)C)cc2)c2ccc(N(C)C)cc2)C=C1,–,1.07 µM (active)
CC/C(=C(/CC)c1ccc(OP(=O)(O)O)cc1)c1ccc(OP(=O)(O)O)cc1,-4.45%,–
ClC(Cl)Cl,0.534%,–
CCCCCCCCCCCCCCCCCC[N+](C)(C)CCC[Si](OC)(OC)OC,-11.7%,–
Oc1cc(O)cc(O)c1,0.19%,–
CC(=O)Nc1c(I)c(C(=O)O)c(I)c(N(C)C(C)=O)c1I,-28.7%,–
CC(C)CCC[C@@H](C)[C@H]1CC[C@H]2[C@@H]3CC=C4C[C@@H](O)CC[C@]4(C)[C@H]3CC[C@]12C,3.25%,–
CCCCCCCCCCCCOCCCN,-0.987%,–
CC(C)(C)c1ccc2c(S(=O)(=O)O)c(C(C)(C)C)ccc2c1,0.624%,–
CCSc1ccc2c(c1)N(CCCN1CCN(C)CC1)c1ccccc1S2,6.33% [at 12.8 µM],–
c1ccc(-n2cnnn2)cc1,-1.38%,–
CN1CCC(OC(=O)C(Oc2ccc(Cl)cc2)Oc2ccc(Cl)cc2)CC1,21.1%,–
CC(C)Cc1ccc([C@@H](C)C(=O)NS(C)(=O)=O)cc1,-13.8%,–
CCCc1ccc(C(=O)O)cc1,16.2%,–
CNC(=O)c1c(I)c(C(=O)NCC(=O)Nc2c(I)c(C(=O)O)c(I)c(C(=O)NCCO)c2I)c(I)c(N(C)C(C)=O)c1I,5.76%,–
CC1CC(O)CC(C)(C)C1 (centres undefined),0.797%,–

SMILES,"activity, negative = inhibition",Potency
C=Cc1ccc(S(=O)(=O)O)cc1,2.97%,–
OCC1(CO)COC(C(Cl)(Cl)Cl)OC1,-0.642%,–
CC(C)(C)CC(C)(C)c1cc(Cc2cc(C(C)(C)CC(C)(C)C)cc(-n3nc4ccccc4n3)c2O)c(O)c(-n2nc3ccccc3n2)c1,0.227%,–
O=C(O)c1ccc(OCCn2ccnc2)cc1,-23.9%,–
CC(C)c1ncc([N+](=O)[O-])n1C,0.165%,–
CN1c2c(nc(N)[nH]c2=O)NCC1CNc1ccc(C(=O)NC(CCC(=O)O)C(=O)O)cc1 (centres undefined),7.32%,–
N=C(N)n1cccn1,-1.53%,–
N[C@H](CC(=O)O)C(=O)O,2.5%,–
NCC(O)CC(=O)O (centres undefined),-6.62%,–
CCN(CC)C(=O)c1cccnc1,-0.806%,–
CCOC(C)OCC,13.2%,–
FCOC(C(F)(F)F)C(F)(F)F,1.28%,–
CN[C@@H]1[C@H](O[C@H]2[C@H](O[C@H]3[C@H](O)[C@@H](O)[C@H](N=C(N)N)[C@@H](O)[C@@H]3N=C(N)N)O[C@@H](C)[C@]2(O)C=O)O[C@@H](CO)[C@H](O)[C@H]1O,5.89%,–
CC(C)[C@@H](N)C(=O)O,-7.79%,–
O=C(O)COc1ccc(CCNS(=O)(=O)c2ccccc2)s1,1.18%,–
CC(=O)Nc1ccc(OC(=O)c2ccccc2O)cc1,-1.45%,–
CC(C)O,-1.48%,–
C=CC[C@@H]1/C=C(\C)C[C@H](C)C[C@H](OC)[C@H]2O[C@@](O)(C(=O)C(=O)N3CCCC[C@H]3C(=O)O[C@H](/C(C)=C/[C@@H]3CC[C@@H](O)[C@H](OC)C3)[C@H](C)[C@@H](O)CC1=O)[C@H](C)C[C@@H]2OC,–,8.49 µM (active)
Cc1cc(=O)c(C(=O)N[C@@H](C(=O)N[C@@H]2C(=O)N3C(C(=O)O)=C(CSc4nnnn4C)CS[C@H]23)c2ccc(O)cc2)c[nH]1,1.14%,–
